Experimental data from PubChem BioAssay (NCI).
Compounds without any hit were thinned out: in the full panel of roughly 83,000, 20% have a hit.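 Results are percent growth after 48 hours of single-concentration exposure. 100 means growth as in untreated cells, lower positive values show inhibition; negative values down to -100 show cell death.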 Unmarked numbers belong to inactive results. Activity calls are given as the source filed them. How the source made its calls: active means growth percent below 10; inactive means the rest.

system: MDA-MB-468 breast; assay: NCI-60 one-dose screen, 48 h (100 = growth as untreated, 0 = no growth, -100 = all killed); conditions: 10 µM unless noted

| Structure (SMILES) | growth |
| --- | --- |
| CCn1c(Cc2ccccc2Nc2c(Cl)cccc2Cl)nnc1SCC(=O)NN1C(=O)/C(=C/c2cc(OC)c(O)c(OC)c2)SC1=S | -2.96% (active) |
| Cn1cnc([N+](=O)[O-])c1Sc1nnc(-c2ccccc2)c(-c2ccccc2)n1 | 64.8% |
| CCOC(=O)C/C(C)=N\NC(=O)c1ccncc1 | 110% |
| O=C(Nc1ccc(-n2cc(-c3ccncc3)c(-c3ccc(Cl)c(O)c3)n2)cc1)c1cc(Cl)cc(Cl)c1 | 57.6% |
| [2H]C([2H])([2H])Oc1ccc(F)cc1/C=C/C(=O)/C=C(/C=C/c1cc(F)ccc1OC([2H])([2H])[2H])OB(F)F | 69.5% |
| COc1cc(-c2ccc(N=Nc3ccc4c(S(=O)(=O)O)ccc(N)c4c3O)c(OC)c2)ccc1N=Nc1ccc2c(S(=O)(=O)O)ccc(N)c2c1O | 120% |
